Here are results for 40 compounds from PubChem BioAssay AID720518 (National Center for Advancing Translational Sciences (NCATS), 2013).

Results filed as inconclusive are left out. Active and inactive are the calls of the source. Calls come from the whole dose curve.
Potency is the fitted concentration of half-maximal effect.

The assay is described as follows: qHTS for Inhibitors of Cell Surface uPA Generation: Wild-type Protective Antigen (WT-PrAg) Counterscreen for Cherry-picked Compounds. For activity (protection): 0% is about no effect. The settings on record: cells, WT protective antigen toxicity counterscreen; series mostly up to 115 µM; activity (protection): at the top concentration. For orientation: qHTS replaces the single test concentration by a dilution series.
As for `O=C(N/N=C/c1cccs1)c1ccco1`, the “activity (protection)” value was -1.72% (inactive).

For the compound `Cn1c(=O)n(CC(=O)O)c(=O)c2c1nc1n2CCCN1CCc1ccccc1`, the “activity (protection)” value was -1.35% (inactive).

Turning to `NC(=O)c1cc2ccncc2c2ccccc12`, the “activity (protection)” value is -0.105% (inactive).

As to `CCOC(=O)CN1C(=O)N[C@@H](c2ccco2)C(C(=O)OC)=C1C`, the “activity (protection)” value was -1.93% (inactive).

On to `CCOCCOc1cc(NCc2ccccc2)c2ncn(C(C)C)c2c1`, for which the “activity (protection)” value is -2.32% (inactive).

As to `COc1cc(CCC(=O)OCC(=O)Nc2ccc(C)cc2Br)cc(OC)c1OC`, the “activity (protection)” value is -1.19% (inactive).

`COC(=O)/C(C#N)=C/c1c(N2CCN(c3ccccc3)CC2)nc2c(C)cccn2c1=O`: the “activity (protection)” value was -0.794% (inactive).

As for `NC(=O)c1ccccc1NC(=O)CC12CC3CC(CC(C3)C1)C2`, the “activity (protection)” value was -1.39% (inactive).

Regarding `O=C(Nn1cnnc1)c1ccc(Cl)c(Cl)c1`, the “activity (protection)” value is -0.404% (inactive).

Turning to `CCc1ccc(N2CC(C(=O)Nc3ccc4c(c3)OCO4)CC2=O)cc1` (stereo not given), the “activity (protection)” value is 1.62% (inactive).

For the compound `COc1ccccc1N1CCN(C(=O)CCC(=O)N2CCN(c3ccc(F)cc3)CC2)CC1`, the “activity (protection)” value is -1.42% (inactive).

In the case of `COc1cc(OC)cc(C(=O)NC(C(=O)Nc2ccc3c(c2)CCC3)C(C)C)c1` (stereo not given), the “activity (protection)” value was 0.968% (inactive).

As to `CCOc1ccc(NS(=O)(=O)c2ccc(C(=O)N3CCC3)cc2)cc1`, the “activity (protection)” value is -0.678% (inactive).

Take `Cc1cccc(CCNC(=O)Cc2ccc(NC3=NC4CS(=O)(=O)CC4S3)cc2)c1` (stereo not given): the “activity (protection)” value was 0.911% (inactive).

For the compound `Cc1ccc(Cl)c(N/C=C/C(=O)c2ccccc2)c1`, the “activity (protection)” value was -1.71% (inactive).

Turning to `COC(=O)/C(C#N)=C\c1c(OC)[nH]c2ccccc12`, the “activity (protection)” value is -0.248% (inactive).

In the case of `O=C(CSc1ccc(Cl)cc1)N1CCCC1`, the “activity (protection)” value was -1.93% (inactive).

In the case of `COc1ccc(N2CC(C(=O)Nc3nnc(SCCC4OCCO4)s3)CC2=O)cc1` (stereo not given), the “activity (protection)” value was -0.992% (inactive).

As for `CC(C)C[C@H]1CN([C@@H](CC(C)C)CN2CCCC2CN2C(=S)NC[C@@H]2Cc2ccc(O)cc2)C(=S)N1CC1CCCCC1` (stereo not given in full), the “activity (protection)” value was -0.649% (inactive).

`O=C(O)CNC(=S)N(Cc1ccccc1)Cc1cccnc1`: the “activity (protection)” value was -0.77% (inactive).

Regarding `O=C(/C=C/c1ccc(O)c(O)c1)O[C@@H]1C[C@](O)(C(=O)O)C[C@@H](O)[C@H]1O`, the “activity (protection)” value is -0.319% (inactive).

Take `CC(C)(O)C#Cc1ccc(C(=O)N2CCCC(CCC(=O)NCc3ccccc3F)C2)cc1` (stereo not given): the “activity (protection)” value is -1.52% (inactive).

As to `CC(=O)c1ccc(N2CCN(C(=S)NCc3ccco3)CC2)cc1`, the “activity (protection)” value is -1.46% (inactive).

Turning to `COc1cccc(NC(=O)c2nnn(CC(=O)Nc3cc(C)cc(C)c3)c2N)c1`, the “activity (protection)” value was 1.77% (inactive).

`CC(=O)Nc1ccc(NC(=O)CCCCCN2C(=O)c3ccccc3C2=O)cc1`: the “activity (protection)” value was -0.858% (inactive).

`COc1ccc(C2=NOC(CNC(N)=S)C2)cc1` (stereo not given): the “activity (protection)” value was -1.29% (inactive).

Consider `COc1cc(/C=C(/C#N)C(=O)Nc2ccccc2)ccc1OCc1ccc(C(=O)O)cc1`, for which the “activity (protection)” value is 0.55% (inactive).

Consider `CCC(C)C1NC(=O)C2CCCN2C(=O)C(CC(C)C)OC(=O)CCNC(=O)C(C)N(C)C(=O)C(C(C)C)N(C)C1=O` (stereo not given), for which the Potency is 3.69 µM (active).

For `NC(=O)c1cc2c3ccccc3ccn2c1-c1ccccc1`, the “activity (protection)” value was -1.66% (inactive).

Take `OCCN(Cc1ccccc1)CC(O)COc1ccc2c(c1)OCO2` (stereo not given): the “activity (protection)” value is -0.0373% (inactive).

Take `C=C1C(=O)[C@@]23[C@H](O)C[C@@H]4C(C)(C)CC[C@H](O)[C@]4(C)[C@@H]2C[C@H](O)[C@@H]1[C@H]3O`: the “activity (protection)” value was -0.321% (inactive).

Consider `Cc1nn(-c2ccc(F)cc2)c(C)c1NS(=O)(=O)c1ccc(Cl)cc1`, for which the “activity (protection)” value was -1.36% (inactive).

For the compound `COc1cc(C2NC(=O)NC(C)=C2C(=O)OCC2CCCCC2)ccc1O` (stereo not given), the “activity (protection)” value is -0.334% (inactive).

For the compound `FC(F)(F)Oc1ccc(NC2=NCCCS2)cc1`, the “activity (protection)” value is -0.406% (inactive).

For `O=C(COC(=O)c1cc([N+](=O)[O-])ccc1NCCO)NCc1cccs1`, the “activity (protection)” value was -0.253% (inactive).

Consider `COc1ccc(-c2cccc(-c3cc(=O)oc4cc(OC)c(OC)c(OC)c34)c2)cc1`, for which the “activity (protection)” value was -1.14% (inactive).

Turning to `C/C=C/C(=O)Nc1cccc(C2=NOC3(C2)C[C@@H](C(N)=O)N(C(=O)c2cc([N+](=O)[O-])cc([N+](=O)[O-])c2C)C3)c1` (stereo not given in full), the “activity (protection)” value was -1.15% (inactive).

Take `Cn1c(C2CCCCC2)nc2cc(N)ccc21`: the “activity (protection)” value was -1.75% (inactive).

With `CCn1c2ccccc2c2n[nH]c(=S)nc21`, the “activity (protection)” value was -0.605% (inactive).

Take `CCNc1nc(Nc2ccc(C)c(Cl)c2)c2cnn(C)c2n1`: the “activity (protection)” value was -0.478% (inactive).
